# Measurements reported in PubChem BioAssay AID1240 (Sanford-Burnham Center for Chemical Genomics, 2008).
# The campaign covered roughly 50,000 compounds. About 800 (1.6%) showed an effect of 50% or more. The list comes from a sample in which strong results are over-represented; it also holds similar structures and randomly drawn compounds.
# Target: Bcl-2-like protein 10 (Homo sapiens) (UniProt Q9HD36)
# Assay: Phenotype converters, Bcl-B/TR3 peptide binding displacement, primary biochemical FP (AID 1240);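 further: 0% = Bcl-B with tracer peptide and DMSO and 100% = tracer peptide lacking Bcl-B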
# Settings: GST-Bcl-B / FITC-TR3 peptide fluorescence polarization; stronger effect = higher value; compound at 3.75 mg/L
# Bcl-2-like protein 10 (Homo sapiens), sequence (Q9HD36 whole entry, looked up): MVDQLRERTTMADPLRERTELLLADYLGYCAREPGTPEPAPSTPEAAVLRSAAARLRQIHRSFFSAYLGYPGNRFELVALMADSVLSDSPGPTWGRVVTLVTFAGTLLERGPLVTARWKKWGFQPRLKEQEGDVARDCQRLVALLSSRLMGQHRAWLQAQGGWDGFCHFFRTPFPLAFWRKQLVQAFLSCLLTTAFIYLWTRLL
row,SMILES,displacement [%]
1,Cc1ccc(-c2nn(-c3ccccc3)cc2C=O)o1,-0.3
2,COc1cc(/C=C2\N=C(c3cccc(Br)c3)OC2=O)cc(OC)c1OC,72.6
3,C=C(C)CSc1nnc2n(-c3ccc(OC)cc3)c(=O)c3c4c(sc3n12)CCCC4,3
4,C[C@@H]1O[C@@H](Nc2ccc(Cl)cc2[N+](=O)[O-])[C@H](O)[C@H](O)[C@H]1O,54.7
5,CCOc1ccc(C(=O)Nc2cccc(C(C)=O)c2)cc1,9
6,CCN1CCc2c(sc(NC(=O)Nc3ccc(Cl)c(Cl)c3)c2C(N)=O)C1,111
7,COc1cccc(/C=C2/SC(=S)N(CCC(=O)Nc3c(C)n(C)n(-c4ccccc4)c3=O)C2=O)c1,7.7
8,COc1cc(/C=C2/C(=O)NC(=O)N(c3ccccc3C)C2=O)ccc1OCCOc1ccccc1,69.3
9,CCOc1ccc(-c2csc(-c3cc4ccccc4oc3=O)n2)cc1,-2.8
10,CCC(C)NC(=O)CN(c1ccccc1)S(=O)(=O)c1ccccc1[N+](=O)[O-] (stereo unspecified),-8
11,Cc1cc(C=C2C(=O)NC(=S)NC2=O)c(C)n1-c1ccc(N2CCOCC2)cc1,22.3
12,Cc1ccc(-c2nc3cc(Cl)ccc3o2)cc1NC(=O)/C=C/c1cccc([N+](=O)[O-])c1,-18.8
13,O=C(Nc1nc(-c2ccc(F)cc2)cs1)c1ccccc1[N+](=O)[O-],8.9
14,Cc1c(NC(=O)c2ccc(-c3cccc([N+](=O)[O-])c3)o2)cccc1-c1nc2ccccc2s1,3.7
15,Cc1ccccc1NC(=O)c1c(NC(=O)c2ccccc2Br)sc2c1CCCCC2,76.6
16,COc1ccccc1/C=c1/sc2nc(-c3ccc(Cl)cc3Cl)nn2c1=O,7.3
17,COc1ccc(N2C(=O)NC(=O)/C(=C/c3ccc(OCCOc4ccc(C)cc4)c(OC)c3)C2=O)cc1,12.8
18,O=[N+]([O-])c1ccc(F)c(NS(=O)(=O)c2cc(Cl)ccc2Cl)c1,-1.9
19,CNC(=O)COc1ccc(C23CC4CC(CC(C4)C2)C3)cc1,1.4
20,N#C/C(=C/c1cccc(Cl)c1)c1nc(-c2ccc(Cl)cc2)cs1,-4.7
21,COC(=O)c1c(NC(=O)/C=C/c2ccco2)sc(C)c1C,-12.6
22,O=c1oc2cc([N+](=O)[O-])ccc2nc1/C=C(\O)c1ccc(Br)cc1,18.6

row,SMILES,displacement [%]
1,COC(=O)C1=C(C)N=c2s/c(=C/c3ccc(F)cc3)c(=O)n2C1c1ccc(OC)cc1 (stereo unspecified),5.7
2,CSc1ccc(/C=N/S(=O)(=O)CCc2ccccc2)cc1,-7.7
3,COc1ccc(/C=C2/SC(NC(C)=O)=NC2=O)c(OC)c1,133
4,OCc1c(O)cnc2ccccc12,19.4
5,Cc1ccc(C2/C(=C(\O)c3ccccc3)C(=O)C(=O)N2c2nncs2)cc1 (stereo unspecified),11.3
6,CN(C)c1ccc(C2/C(=C(\O)c3ccc(F)cc3)C(=O)C(=O)N2CCCCCC(=O)O)cc1 (stereo unspecified),9.1
7,CCOc1cc(/C=C2/C(=O)ON=C2c2ccc(Cl)cc2)ccc1OC,118
8,COc1ccc(N2C(=O)NC(=O)/C(=C/c3ccc(-c4ccc([N+](=O)[O-])cc4Cl)o3)C2=O)cc1,20.3
9,Cc1cccc(CN2CCN(Cc3ccncc3)CC2)c1,-1.1
10,COc1cccc(/C=C2\SC(=S)N(C3CCCCC3)C2=O)c1O,-3.3
11,CCOC(=O)c1ccc(-n2c(C)cc(C=C3C(=O)c4ccccc4C3=O)c2C)cc1,11.9
12,CCn1cc(/C=C2/C(=O)NN(c3ccccc3)C2=O)c2ccccc21,13.1
13,COc1ccc(-c2nnc(SCC(=O)Nc3ccc(C)cc3Br)o2)cc1,14.5
14,COc1cc(OC)c(OC)cc1CN1CCN(Cc2cc(OC)c(OC)cc2Br)CC1,1.2
15,N#Cc1c(N)sc2c1CCN(Cc1ccccc1)C2,3.4
16,O=C(CSc1nc2ccc([N+](=O)[O-])cc2s1)N1CCOCC1,1.4
17,CN1C(=O)NC(=O)/C(=C/c2cccn2-c2cccc([N+](=O)[O-])c2)C1=O,115
18,CCOC(=O)C1=C(C)N=c2s/c(=C\c3ccc(N4CCOCC4)o3)c(=O)n2C1c1ccc(SC)cc1 (stereo unspecified),-55.4
19,CC(=O)NC1=NC(=O)/C(=C\c2ccc(Br)o2)S1,1.4
20,O=C1NC(=S)N(c2ccc(Br)cc2)C(=O)/C1=C\c1ccc(-c2ccc([N+](=O)[O-])cc2)o1,16.2
21,CCN1C(=O)c2cccc3c(NC(=O)c4ccc(Oc5ccccc5)cc4)ccc1c23,-14.2
22,COc1ccc(N2Cc3ccc(C(=O)NN)cc3C2)cc1,-29.2

row,SMILES,displacement [%]
1,Cc1ccc(-n2cc(C=C3C(=O)NC(=O)NC3=O)cn2)cc1C,110
2,COc1ccc(Br)cc1C(=O)Nc1ccc(-c2nc3ncccc3o2)cc1,5.4
3,O=C(N/N=C/c1cccnc1)/C(=C\c1cccs1)NC(=O)c1ccccc1,-9.3
4,Cc1ccccc1NC(=O)c1c(NC(=O)c2ccccc2C)sc2c1CCCCC2,13
5,Cc1ccc(CNC(=O)C(C)Oc2ccc(Cl)cc2Cl)cc1 (stereo unspecified),-12.1
6,CCOC(=O)c1cc(CC)sc1NC(=O)c1cc([N+](=O)[O-])ccc1N1CCN(CC)CC1,-2.3
7,COc1ccccc1OCCn1cc(C=C2C(=O)N(C)C(=O)N(C)C2=O)c2ccccc21,3.5
8,COc1ccc(N2C(=O)NC(=O)/C(=C/c3ccc(Sc4ccc(C)cc4)o3)C2=O)cc1,125
9,O=C(Nc1ccc(-c2nc3ccccc3c(=O)o2)cc1)c1cccc([N+](=O)[O-])c1,-5.5
10,CNS(=O)(=O)c1ccc(N/C=C(\C=O)c2nc3cc(Cl)ccc3o2)cc1,12.6
11,CC(=O)Nc1ccc2sc(C)nc2c1,12.9
12,COc1ccc(C2CC(=O)C3=C(C2)Nc2ccccc2NC3c2cccs2)cc1OC (stereo unspecified),-4.5
13,C=CCSc1nc(C)c2cc(OCC)ccc2n1,7.4
14,CCOc1cc(/C=C2/SC(=S)NC2=O)ccc1OC,119
15,C=CCN(CC=C)C(=O)COc1ccc(Cl)cc1,-5.1
16,CC(=O)Nc1ccc(/C=C(/C#N)C(=O)NCc2ccco2)cc1,9.4
17,CCOC(=O)C1=C(C)N=c2s/c(=C\c3ccc(OC)c(O)c3)c(=O)n2C1c1ccc(Cl)cc1 (stereo unspecified),-5.3
18,O=c1c2c3c(sc2[nH]c(=S)n1-c1ccccc1)CCC3,-2.5
19,N/C(=N/N=C/c1ccc2c(c1)OCO2)c1ccccn1,-7.7
20,COc1ccccc1C1=N/C(=C\c2ccc([N+](=O)[O-])cc2)C(=O)O1,27.4
21,N#Cc1c(NC(=O)c2ccc(S(=O)(=O)c3ccccc3)cc2)sc2c1CCCC2,83.9
22,COc1cc(/C=N/N2C(=O)C3C4C=CC(CC4)C3C2=O)cc(I)c1O (stereo unspecified),3.3

row,SMILES,displacement [%]
1,CCn1c2ccccc2c2cc(NC(=O)Cc3ccc(OC)c(OC)c3)ccc21,-5.2
2,Cc1ccc(C=Nc2ccc(F)cc2)o1,4.1
3,COc1ccc(OC)c(/C=C(\C#N)c2ccc([N+](=O)[O-])cc2)c1,4
4,Cc1cc(C)nc(SCC(=O)Nc2ccc(C)c(NC(=O)CSc3nc(C)cc(C)n3)c2)n1,23.5
5,Cc1ccc2c(c1)c(-c1ccccc1)c(-c1ccccc1)n2CC(O)CN1C(=O)CSC1=O (stereo unspecified),11.4
6,Cc1ccc(-c2nc(-c3cc4cc([N+](=O)[O-])cc(Br)c4oc3=O)cs2)c(C)c1,95.2
7,Cc1cc(C)cc(N2C(=O)NC(=O)/C(=C\c3ccc([N+](=O)[O-])o3)C2=O)c1,-3.8
8,COc1ccccc1/C=c1\sc2nc(-c3ccc(C)cc3)nn2c1=O,61.7
9,COc1ccc2noc3c2c1C(=O)c1ccccc1-3,127
10,CC(=O)C(C(C)=O)c1cc(NS(=O)(=O)c2ccc(C)cc2)c2ccccc2c1O,3.6
11,CCCCOc1ccc(C=O)cc1OCC,-7.3
12,Cc1ccc(-c2nnc(N)s2)cc1C,5.1
13,O=C1NC(=O)N(c2ccc(Cl)cc2)C(=O)/C1=C\c1ccc(-c2ccc(C(=O)O)c(Cl)c2)o1,-7.8
14,CCCOc1cccc(C(=O)Nc2ccc3c4c(cccc24)CC3)c1,88.7
15,COc1ccc(OC)c(N(CC(=O)N/N=C/c2ccc(OC3CSC3)cc2)S(=O)(=O)c2ccccc2)c1,7.5
16,COc1cccc(N2C(=O)NC(=O)/C(=C/C=C/c3ccco3)C2=O)c1,-47.4
17,O=C(NCCN1CCCC1=O)Nc1ccccc1,10.9
18,O=S(=O)(c1ccc2ccccc2c1)N(CC(O)CN1CCOCC1)c1ccccc1 (stereo unspecified),-0.7
19,Cc1cc(/C=C2\C(=O)NC(=O)N(c3cccc(F)c3)C2=O)c(C)n1-c1cccc([N+](=O)[O-])c1,12.3
20,COc1ccc(OC)c(/C=C2/SC(=S)N(c3ccccc3OC)C2=O)c1,-0.9
21,O=C1c2ccccc2C(=O)c2c(NCCO)ccc(NCCO)c21,46.4
22,C=CCN1C(=O)/C(=C\c2cc(Br)ccc2OCCOc2cccc(OC)c2)SC1=S,-43.6

row,SMILES,displacement [%]
1,CN(C)c1ccc(/C=c2\sc3nc4ccccc4n3c2=O)cc1,107
2,CC1=C(C#N)C(=O)NC(=O)/C1=C\c1ccc(-c2cccc(Cl)c2)o1,24.7
3,COc1nccnc1NS(=O)(=O)c1ccc(NC(=S)NC(=O)c2ccc(F)c(F)c2)cc1,6.6
4,COc1cccc2cc(-c3nc(-c4ccc(C)c(C)c4)cs3)c(=O)oc12,80.5
5,O=C1/C(=C/c2ccc(I)o2)SC(=S)N1c1cccc(C(F)(F)F)c1,55.7
6,COc1ccc(C2CC(C(F)(F)F)n3ncc(C(=O)NC(C)(C)C)c3N2)cc1 (stereo unspecified),3.6
7,Cc1oc2ccc(OCc3c(F)cccc3Cl)cc2c1C(=O)O,11.7
8,COc1ccc(C(=O)Nc2ccc(Br)c(C)c2)c(OC)c1,14.5
9,COc1cc(/C=C2/SC(=S)N(c3ccccc3)C2=O)ccc1OC(=O)c1ccc(F)cc1,4.7
10,Cc1oc2ccc(OC(C)C(=O)O)cc2c1C(=O)O (stereo unspecified),14.7
11,COc1cccc(C2C(C(=O)Nc3ccccc3)=C(C)N=c3s/c(=C\c4c[nH]c5ccccc45)c(=O)n32)c1 (stereo unspecified),113
12,Cc1cccc(N2C(=O)Cn3c2nc2c3c(=O)n(C)c(=O)n2C)c1,-5.8
13,COc1ccc(-c2ccc(/C=C/C(=O)c3ccc(Cl)cc3)o2)cc1,-16.7
14,C=CCn1c(=S)[nH]c2sc3c(c2c1=O)CCc1ccccc1-3,-4.7
15,COc1cc(NS(=O)(=O)c2ccc(C)cc2)cc(OC)c1O,13.5
16,Cc1c(Cc2ccccc2)sc(NC(=O)c2ccc(-c3ccccc3)cc2)c1C(N)=O,-1.3
17,C=CCOc1ccc(Cl)cc1/C=C1/SC(=S)NC1=O,-2.6
18,COc1ccccc1NC(=O)c1ccc(Br)o1,1
